Test results from PubChem BioAssay (Tox21).
Several values for one entry are separate records, joined by “and”; a condition that tells them apart may be missing. Equal values may be shown once. Records with an inconclusive call do not appear. Activity calls are given as the source filed them. Unless noted, the call rests on the fitted dose curve; in most records, active means well fitted curve in the direction sought with a large enough effect in the repeat runs; inconclusive means weak or mixed curves; inactive means no such curve, though single readings can be large; an effect the other way counts as inactive or inconclusive.

What was measured:
[1] = qHTS assay to identify aromatase inhibitors - cell viability counter screen (AID 743084);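 further: cells stimulated with testosterone during compound exposure; nearly all actives have a fitted effect of over 55% in size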; further: potency means the concentration at half of the fitted maximal effect
[2] = target: Aryl hydrocarbon receptor (Homo sapiens) (UniProt P35869); test: qHTS assay to identify small molecule that activate the aryl hydrocarbon receptor (AhR) signaling pathway (AID 743085); further: nearly all actives have a fitted effect of over 15% in size; further: potency means the concentration at half of the fitted maximal effect;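 on activation: HG2L7.5c1 human HepG2 liver cells with stably integrated DRE-driven firefly reporter; series mostly up to about 70 µM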
Sequence of Aryl hydrocarbon receptor (Homo sapiens) (P35869 whole entry, looked up): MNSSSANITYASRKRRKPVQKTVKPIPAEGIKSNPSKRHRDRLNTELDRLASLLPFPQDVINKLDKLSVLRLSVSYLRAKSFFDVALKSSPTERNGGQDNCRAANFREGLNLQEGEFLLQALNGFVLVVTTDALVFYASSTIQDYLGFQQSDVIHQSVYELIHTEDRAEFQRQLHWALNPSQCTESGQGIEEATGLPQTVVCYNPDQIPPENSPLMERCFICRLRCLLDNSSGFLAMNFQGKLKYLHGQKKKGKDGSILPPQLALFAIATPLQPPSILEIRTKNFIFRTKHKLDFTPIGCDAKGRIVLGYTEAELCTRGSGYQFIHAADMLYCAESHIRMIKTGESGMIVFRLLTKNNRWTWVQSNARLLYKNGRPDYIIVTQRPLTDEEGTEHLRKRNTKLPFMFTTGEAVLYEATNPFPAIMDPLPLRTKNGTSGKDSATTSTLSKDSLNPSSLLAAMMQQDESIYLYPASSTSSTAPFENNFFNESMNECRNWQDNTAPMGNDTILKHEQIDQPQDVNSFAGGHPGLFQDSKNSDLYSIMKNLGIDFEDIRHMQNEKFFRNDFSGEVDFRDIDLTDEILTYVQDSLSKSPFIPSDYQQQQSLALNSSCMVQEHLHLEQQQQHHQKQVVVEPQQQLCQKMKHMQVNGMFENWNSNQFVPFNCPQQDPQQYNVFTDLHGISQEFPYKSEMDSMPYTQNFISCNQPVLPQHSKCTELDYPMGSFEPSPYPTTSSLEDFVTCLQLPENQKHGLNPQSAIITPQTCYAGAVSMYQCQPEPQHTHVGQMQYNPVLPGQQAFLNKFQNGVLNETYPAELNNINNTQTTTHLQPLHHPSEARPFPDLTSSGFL
Method in brief: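 HepG2 cells (HG2L7.5c1) stably carrying a firefly luciferase reporter driven by 20 dioxin responsive elements were exposed to compound for 24 h at 37C after a 5 h settling period; luminescence rise (ONE-Glo) indicated activation.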

[3] = qHTS assay to identify small molecule that activate the aryl hydrocarbon receptor (AhR) signaling pathway - cell viability counter screen (AID 743086); further: nearly all actives have a fitted effect of over 45% in size; further: potency means the concentration at half of the fitted maximal effect;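 on viability change, negative = cytotoxic: HepG2 liver cells carrying the AhR DRE luciferase reporter; series mostly up to about 70 µM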
Method in brief: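 HepG2-AhR-luc (HG2L7.5c1) cells, 4000/well, treated 24 h at 37 C with compound; viability measured as CellTiter-Fluor fluorescence after 30 min in the same wells as the luciferase read.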

[4] = target: Peroxisome proliferator-activated receptor gamma (Homo sapiens) (UniProt P37231); test: qHTS assay to identify small molecule agonists of the peroxisome proliferator-activated receptor gamma (PPARg) signaling pathway (AID 743094; active means well fitted activation curve with a large enough effect in the signal ratio in the repeat runs, not every such curve was filed as active; the % refers to the signal ratio; further: potency means the concentration at half of the fitted maximal effect)
Sequence of Peroxisome proliferator-activated receptor gamma (Homo sapiens) (P37231 whole entry, looked up): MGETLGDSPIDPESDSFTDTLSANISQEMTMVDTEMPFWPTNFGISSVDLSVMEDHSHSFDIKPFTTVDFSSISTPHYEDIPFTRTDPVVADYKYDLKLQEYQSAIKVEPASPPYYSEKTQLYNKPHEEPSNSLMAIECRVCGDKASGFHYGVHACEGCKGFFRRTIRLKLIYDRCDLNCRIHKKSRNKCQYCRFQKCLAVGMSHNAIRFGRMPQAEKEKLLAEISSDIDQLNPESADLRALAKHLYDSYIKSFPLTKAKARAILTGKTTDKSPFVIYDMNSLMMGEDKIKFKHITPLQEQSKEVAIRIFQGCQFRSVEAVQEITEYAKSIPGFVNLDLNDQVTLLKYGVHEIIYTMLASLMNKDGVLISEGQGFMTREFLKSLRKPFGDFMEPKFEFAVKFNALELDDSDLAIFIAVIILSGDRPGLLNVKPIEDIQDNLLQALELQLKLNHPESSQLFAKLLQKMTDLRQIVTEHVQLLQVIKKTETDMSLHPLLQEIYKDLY
Method in brief: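 Compounds dissolved in DMSO were added to PPARg UAS-bla HEK293H cells for 17 h at 37C, and reporter expression was quantified by fluorescence intensity after 1 h with LiveBLAzer B/G FRET substrate.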

[5] = target: Peroxisome proliferator-activated receptor gamma (Homo sapiens) (UniProt P37231); test: qHTS assay to identify small molecule antagonists of the peroxisome proliferator-activated receptor gamma (PPARg) signaling pathway (AID 743191; calls by dose curve; further: series mostly up to about 63 µM; nearly all actives have a fitted effect of over 30% in size)
Method in brief: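 GeneBLAzer PPARg UAS-bla HEK293H cells, 5 h post-plating, exposed to compounds 17 h at 37C. LiveBLAzer B/G FRET substrate added for 1 h at room temperature; beta-lactamase reporter read by fluorescence intensity.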

[6] = qHTS assay to identify small molecule antagonists of the peroxisome proliferator-activated receptor gamma (PPARg) signaling pathway - cell viability counter screen (AID 743194); further: nearly all actives have a fitted effect of over 55% in size; further: potency means the concentration at half of the fitted maximal effect
Method in brief: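 Cytotoxicity counter screen in PPARg-bla HEK293H cells, same wells as reporter assay. Compounds plus 50 nM rosiglitazone (final) for 17 h at 37 C, then viability read by CellTiter-Glo luminescence.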

[7] = qHTS assay for small molecule agonists of the antioxidant response element (ARE) signaling pathway (AID 743202; active means well fitted activation curve with a large enough effect in the signal ratio in the repeat runs, not every such curve was filed as active; the % refers to the signal ratio; further: potency means the concentration at half of the fitted maximal effect)
Method in brief: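 Agonist mode reporter screen: HepG2 cells with ARE-controlled beta-lactamase are incubated with test compounds for 16 h at 37 C, and beta-lactamase activity is measured as fluorescence of cleaved B/G FRET substrate.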

[8] = qHTS assay for small molecule agonists of the antioxidant response element (ARE) signaling pathway - cell viability counter screen (AID 743203; calls by dose curve; further: nearly all actives have a fitted effect of over 55% in size; further: potency means the concentration at half of the fitted maximal effect)
Method in brief: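 Following 16 hrs of compound treatment at 37C, HepG2 cells with an ARE-controlled beta-lactamase gene were lysed with CellTiter-Glo. Luminescence was read after 30 min at room temperature.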

[9] = qHTS assay for small molecule activators of the heat shock response signaling pathway - cell viability counter screen (AID 743209); further: nearly all actives have a fitted effect of over 50% in size; further: potency means the concentration at half of the fitted maximal effect
Method in brief: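 Readout: CellTiter-Glo luminescence, 30 min at room temperature. System: HSE-bla HeLa cells, 1500/well, plated overnight. Treatment: compounds in DMSO, 5 h at 37 C.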

[10] = qHTS assay for small molecule activators of the heat shock response signaling pathway (AID 743210; active means well fitted activation curve with a large enough effect in the signal ratio in the repeat runs, with a control signal flat, not every such curve was filed as active; the % refers to the signal ratio;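 further: HeLa cells with beta-lactamase reporter driven by heat shock elements; series mostly up to about 63 µM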)
Method in brief: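 Quantitative high-throughput format using an engineered HeLa line in which heat shock response elements drive beta-lactamase; after 5 h with compound, cells received a B/G FRET substrate and fluorescence was read.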

[11] = target: Peroxisome proliferator-activated receptor delta (Homo sapiens) (UniProt Q03181); test: qHTS assay to identify small molecule agonists of the peroxisome proliferator-activated receptor delta (PPARd) signaling pathway (AID 743212; calls by dose curve)
Sequence of Peroxisome proliferator-activated receptor delta (Homo sapiens) (Q03181 whole entry, looked up): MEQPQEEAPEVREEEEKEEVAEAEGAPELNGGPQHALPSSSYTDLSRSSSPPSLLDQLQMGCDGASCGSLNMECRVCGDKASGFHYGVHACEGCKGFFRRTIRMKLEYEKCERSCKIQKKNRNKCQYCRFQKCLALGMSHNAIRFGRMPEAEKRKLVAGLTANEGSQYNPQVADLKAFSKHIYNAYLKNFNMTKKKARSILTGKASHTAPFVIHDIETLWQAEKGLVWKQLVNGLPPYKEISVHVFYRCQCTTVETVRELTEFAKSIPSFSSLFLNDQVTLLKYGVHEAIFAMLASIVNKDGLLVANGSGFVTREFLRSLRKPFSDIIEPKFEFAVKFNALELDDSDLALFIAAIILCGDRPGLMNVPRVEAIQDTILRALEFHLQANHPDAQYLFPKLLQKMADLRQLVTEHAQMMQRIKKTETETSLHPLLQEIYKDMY
Method in brief: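 Quantitative high-throughput agonist screen in a HEK293H beta-lactamase reporter line under UAS control. Compounds in DMSO, at 37 C. Fluorescence read after 2 h with FRET substrate at room temperature.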

[12] = qHTS assay to identify small molecule antagonists of the peroxisome proliferator-activated receptor delta (PPARd) signaling pathway - cell viability counter screen (AID 743213); further: nearly all actives have a fitted effect of over 50% in size; further: potency means the concentration at half of the fitted maximal effect
Method in brief: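 Cytotoxicity counter screen: CellTiter-Glo luminescence read 30 min after addition, in the same wells as the reporter assay. There, PPARd UAS-bla HEK293H cells (3000/well) were treated 17 h at 37 C with compound and 300 nM L165041.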

[13] = target: Peroxisome proliferator-activated receptor delta (Homo sapiens) (UniProt Q03181); test: qHTS assay to identify small molecule antagonists of the peroxisome proliferator-activated receptor delta (PPARd) signaling pathway (AID 743215; active means well fitted inhibition curve with a large enough effect in the signal ratio in the repeat runs, not every such curve was filed as active; the % refers to the signal ratio;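 further: cells stimulated with agonist L165041 at 300 nM final during compound exposure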; further: potency means the concentration at half of the fitted maximal effect; on ratio activity, negative = inhibition: series mostly up to about 62 µM)
Method in brief: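 HEK293H UAS-bla, PPARd; agonist L165041 300 nM final with cpd in DMSO; 37 C 17 h; FRET substrate, RT 2 h; fluorescence intensity.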

[14] = qHTS assay to identify small molecule agonists of the farnesoid-X-receptor (FXR) signaling pathway - cell viability counter screen (AID 743218); further: nearly all actives have a fitted effect of over 45% in size; further: potency means the concentration at half of the fitted maximal effect
Method in brief: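 Parallel cytotoxicity test: compound-treated (16 h, 37 C) HEK 293T FXR-bla reporter cells were lysed with CellTiter-Glo and luminescence recorded.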

[15] = target: Bile acid receptor (Homo sapiens) (UniProt Q96RI1); test: qHTS assay to identify small molecule agonists of the farnesoid-X-receptor (FXR) signaling pathway (AID 743220; active means well fitted activation curve with a large enough effect in the signal ratio in the repeat runs, not every such curve was filed as active; the % refers to the signal ratio)
Sequence of Bile acid receptor (Homo sapiens) (Q96RI1 whole entry, looked up): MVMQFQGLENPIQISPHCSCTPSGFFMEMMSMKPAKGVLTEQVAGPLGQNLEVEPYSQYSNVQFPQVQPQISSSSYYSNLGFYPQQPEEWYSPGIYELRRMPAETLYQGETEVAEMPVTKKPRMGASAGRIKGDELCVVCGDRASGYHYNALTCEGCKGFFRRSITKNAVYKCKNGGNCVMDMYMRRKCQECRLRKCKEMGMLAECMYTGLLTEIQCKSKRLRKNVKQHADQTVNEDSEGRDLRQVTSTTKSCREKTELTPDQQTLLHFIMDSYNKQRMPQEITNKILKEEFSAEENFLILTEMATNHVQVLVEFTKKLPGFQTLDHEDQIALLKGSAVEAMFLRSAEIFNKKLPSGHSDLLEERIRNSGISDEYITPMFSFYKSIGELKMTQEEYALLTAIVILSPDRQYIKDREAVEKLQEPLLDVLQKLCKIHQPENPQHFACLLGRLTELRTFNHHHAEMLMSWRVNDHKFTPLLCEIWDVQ
Method in brief: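 Beta-lactamase reporter under UAS control in GeneBLAzer FXR HEK 293T cells (5000/well) measured with LiveBLAzer FRET substrate after 2 h at room temperature. Compound exposure lasted 16 h at 37C.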

[16] = qHTS assay to identify small molecule antagonists of the farnesoid-X-receptor (FXR) signaling pathway - cell viability counter screen (AID 743221; active means well fitted cell-killing curve with a large enough effect in the repeat runs, not every such curve was filed as active; further: nearly all actives have a fitted effect of over 50% in size; further: potency means the concentration at half of the fitted maximal effect)
Method in brief: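 FXR-UAS-bla HEK 293T cells were treated with test compounds plus chenodeoxycholic acid (50 uM final) for 16 h at 37 C. Cell viability in the same wells was then read as CellTiter-Glo luminescence after 30 min at room temperature.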

[17] = target: Vitamin D3 receptor (Homo sapiens) (UniProt P11473); test: qHTS assay to identify small molecule antagonists of the vitamin D receptor (VDR) signaling pathway (AID 743223; active means well fitted inhibition curve with a large enough effect in the signal ratio in the repeat runs, not every such curve was filed as active; the % refers to the signal ratio)
Sequence of Vitamin D3 receptor (Homo sapiens) (P11473 whole entry, looked up): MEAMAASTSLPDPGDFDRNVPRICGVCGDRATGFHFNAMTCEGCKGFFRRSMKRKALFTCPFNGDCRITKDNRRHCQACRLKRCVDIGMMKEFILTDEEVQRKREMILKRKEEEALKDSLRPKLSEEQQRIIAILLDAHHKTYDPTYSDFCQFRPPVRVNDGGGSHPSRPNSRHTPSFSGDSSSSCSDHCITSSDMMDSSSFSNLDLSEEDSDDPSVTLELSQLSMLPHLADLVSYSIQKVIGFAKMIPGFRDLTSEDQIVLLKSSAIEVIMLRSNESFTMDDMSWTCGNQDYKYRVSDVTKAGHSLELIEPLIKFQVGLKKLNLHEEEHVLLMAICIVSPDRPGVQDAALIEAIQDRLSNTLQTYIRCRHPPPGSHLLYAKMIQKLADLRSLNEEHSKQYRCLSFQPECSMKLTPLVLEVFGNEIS
Method in brief: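 VDR-bla cells were plated, incubated 4 h at 37C, then given compound and 1alpha,25-dihydroxyvitamin D3 (3 nM final). After 16 h at 37C, LiveBLAzer B/G FRET substrate was added for 2 h at room temperature and fluorescence read.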

[18] = target: Vitamin D3 receptor (Homo sapiens) (UniProt P11473); test: qHTS assay to identify small molecule agonists of the vitamin D receptor (VDR) signaling pathway (AID 743222; calls by dose curve)
Method in brief: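 In VDR-bla cells, compound-induced beta-lactamase expression is quantified by FRET substrate fluorescence. Treatment lasts 16 h at 37C; substrate develops 2 h at room temperature.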

[19] = qHTS assay to identify small molecule agonists of the peroxisome proliferator-activated receptor delta (PPARd) signaling pathway - cell viability counter screen (AID 743211); further: nearly all actives have a fitted effect of over 55% in size; further: potency means the concentration at half of the fitted maximal effect
Method in brief: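 PPARd-bla HEK293H cells (UAS-beta-lactamase reporter) were treated with compounds for 17 h at 37 C. Viability was then read in the same wells by CellTiter-Glo luminescence after 30 min at room temperature.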
On the % scale 0 is the no-effect control and ±100 the full control effect.

Cc1ccc2ccc3cccc4ccc1c2c34
inactive: Potency [1] | Potency [2] | Potency [3] | Potency [4] | Potency [5] | Potency [6] | Potency [7] | Potency [8] | Potency [9] | Potency [10] | outcome [11] | Potency [12] | Potency [13] | Potency [14] | Potency [15] | Potency [16]

N[C@@H](CSSC[C@H](N)C(=O)O)C(=O)O
inactive: Potency [1] | Potency [2] | Potency [3] | ratio activity, negative = inhibition [5] 3.31% [at 0.55 µM] | activity change, negative = cytotoxicity [6] 9.18% [at 0.55 µM] | activation [7] 9.27% [at 0.756 µM] | viability change, negative = cytotoxic [8] -0.389% [at 0.756 µM] | activation [11] -7.58% [at 0.55 µM] | viability change, negative = cytotoxic [14] -3.16% [at 0.55 µM] | activation [15] -0.652% [at 0.55 µM] | activity change, negative = cytotoxicity [16] 5.98% [at 0.55 µM]

CC(O)C#CC(C)O (stereo not drawn)
active: Potency [1] 30.3 µM | Potency [4] 54.4 µM | Potency [9] 21.7 µM
inactive: Potency [2] | Potency [3] | outcome [11] | Potency [12] | Potency [14] | Potency [16]

C/C=C/C=N/NC(=O)c1ccncc1
inactive: Potency [1] | Potency [3] | Potency [4] | Potency [5] | Potency [6] | Potency [8] | outcome [11] | Potency [12] | Potency [14] | Potency [16] | Potency [17]
active: Potency [2] 9.44 µM | Potency [7] 6.68 µM | Potency [9] 18.8 µM

CCCCNc1c(C(=O)OCC)c(C)nc2c1cnn2CC
active: Potency [2] 4.73 µM
inactive: Potency [1] | Potency [3] | Potency [4] | Potency [5] | Potency [6] | Potency [8] | Potency [9] | Potency [10] | outcome [11] | Potency [12] | Potency [13] | Potency [14] | Potency [16] | Potency [18]

CCCCCCCC/C=C/CCCOC(C)=O
inactive: Potency [1] | Potency [2] | Potency [3] | Potency [4] | Potency [5] | Potency [6] | Potency [8] | Potency [19] | outcome [11] | Potency [14] | Potency [15] | Potency [16] | Potency [17]

CCN1CCN(c2cc(-c3ccc(F)cc3)c3c(n2)CCCCCC3)CC1
inactive: Potency [1] | Potency [2] | Potency [3] | Potency [5] | Potency [6] | Potency [8] | Potency [9] | Potency [10] | Potency [13] | Potency [14] | Potency [16] | Potency [17]

CCN(CC)CCSC(=O)C(c1ccccc1)c1ccccc1
inactive: Potency [1] | Potency [2] | Potency [3] | Potency [6] | Potency [7] | Potency [8] | Potency [9] | Potency [16] | Potency [18] | Potency [17]

C[C@H]1O[C@@H](O[C@H]2[C@@H](O)C[C@H](O[C@H]3[C@@H](O)C[C@H](O[C@H]4CC[C@@]5(C)[C@H](CC[C@@H]6[C@@H]5C[C@@H](O)[C@]5(C)[C@@H](C7=CC(=O)OC7)CC[C@]65O)C4)O[C@@H]3C)O[C@@H]2C)C[C@H](O)[C@@H]1O
inactive: Potency [1] | Potency [2] | Potency [3] | Potency [10] | Potency [15]
active: Potency [6] 21.9 nM and 4.8 nM | Potency [8] 12.2 nM and 7.6 nM | Potency [9] 55 nM and 13.6 nM | Potency [19] 0.0385 µM | Potency [12] 24.6 nM and 13.6 nM | Potency [14] 24.6 nM and 12.2 nM

C=C[C@](C)(O)CC[C@@H]1[C@@]2(C)CCCC(C)(C)[C@@H]2CC[C@@]1(C)O
active: Potency [1] 61.1 µM | Potency [6] 49 µM | Potency [8] 77 µM | Potency [9] 43.6 µM | Potency [19] 54.9 µM
inactive: Potency [2] | Potency [3] | outcome [11]

O[C@@H](c1cc(C(F)(F)F)nc2c(C(F)(F)F)cccc12)[C@H]1CCCCN1
active: Potency [1] 26.6 µM | Potency [3] 29.8 µM | Potency [6] 29.8 µM | Potency [8] 29.8 µM | Potency [19] 10.6 µM | Potency [12] 8.41 µM | Potency [13] 13.3 µM | Potency [14] 13.3 µM | Potency [16] 26.6 µM
inactive: Potency [2] | Potency [9] | Potency [15]

CCN(CC)CCOc1ccc(C(O)(Cc2ccc(Cl)cc2)c2ccc(C)cc2)cc1 (stereo not drawn)
inactive: Potency [1] | Potency [2] | Potency [9] | Potency [15]
active: Potency [3] 29.8 µM | Potency [6] 29.8 µM | Potency [8] 21.1 µM | Potency [19] 10.6 µM | Potency [12] 13.3 µM | Potency [13] 29.8 µM | Potency [14] 13.3 µM | Potency [16] 29.8 µM

CCN(CC)CCCN(c1ccccc1)C1Cc2ccccc2C1
active: Potency [1] 29.8 µM | Potency [3] 13.3 µM
inactive: Potency [2] | Potency [5] | Potency [8] | Potency [9] | Potency [10] | outcome [11] | Potency [13] | Potency [14] | Potency [16] | Potency [18] | Potency [17]

CCc1cccc(C)c1
inactive: Potency [1] | Potency [2] | Potency [3] | Potency [6] | Potency [7] | Potency [8] | Potency [9] | Potency [10] | Potency [19] | outcome [11] | Potency [12] | Potency [13] | Potency [14] | Potency [15] | Potency [16] | Potency [18] | Potency [17]

C[C@@H]1CC[C@H]2C(C)(C)[C@H]3C[C@@]12CC[C@@]3(C)O
inactive: Potency [1] | Potency [2] | Potency [3] | Potency [6] | Potency [7] | Potency [8] | outcome [11] | Potency [12] | Potency [13] | Potency [15] | Potency [16]

O=C(O)CC(=O)O
inactive: Potency [1] | Potency [2] | Potency [3] | Potency [5] | Potency [6] | Potency [8] | Potency [9] | Potency [10] | Potency [19] | outcome [11] | Potency [12] | Potency [13] | Potency [14] | Potency [16] | Potency [17]

Clc1ccc(C(c2ccccc2Cl)C(Cl)Cl)cc1 (stereo not drawn)
inactive: Potency [1] | Potency [2] | Potency [3] | Potency [5] | Potency [8] | Potency [9] | outcome [11] | Potency [12] | Potency [13] | Potency [14] | Potency [15] | Potency [16]
active: Potency [6] 54.9 µM | Potency [19] 49 µM
